Screening results as filed in PubChem BioAssay.
Mdm2-MdmX inh – inhibitors of human Mdm2/MdmX interaction. 330,000 compounds, 3% hits. O15151+Q00987. SaOS-2 split-luciferase Mdm2/MdmX complementation, luminescence. inhibition, % at 8 µM;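 active means inhibition of at least 50% at 8 µM in the primary screen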
MPTP block – permeability transition pore inhibition; isolated mouse mitochondria, Ca2+ swelling absorbance, 30 min; inhibition, % at 10 µM; 360,000 compounds, 1.4% hits;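 active means inhibition of 50% or more, scaled per plate between neutral and stimulator controls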
Beta cell apopt – beta cell apoptosis inhibition. INS-1E cytokine-induced death, ATP luminescence, 48 h; percent of positive-control rescue, neutral wells zero. protection from apoptosis, % (test concentration not listed). 300,000 compounds, 0.8% hits. AID 435005;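 active means Every replicate reaches about 75%, or at least half do and their mean reaches it too, limit read from the data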;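 further: higher means more ATP so stronger rescue from cytokine killing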
Gli-Sufu block – blocks Gli-Sufu signaling in a luciferase reporter; inhibition, % at 5 µM; 340,000 compounds, 0.74% hits; Sufu-KO-LIGHT fibroblasts, Gli luciferase reporter luminescence;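 active means inhibition above about 55%, limit read from the data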
CSC inhib – cancer stem cell inhibition; 300,000 compounds, 1.1% hits; AID 2717; cancer stem cell-like cells viability, luminescence; inhibition, % at 7.5 µM; in the data active means inhibition above about 75%; tested in HMLE shEcad cells
NR3A LBD binder – NR3A (human) ligand-binding domain modulation; NR3A LBD differential scanning fluorimetry, Tm shift; 0% = protein alone, 100% = glycine-bound protein; Tm shift relative to glycine control, % at 25 µM; 340,000 compounds, 2.5% hits; AID 1259313;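 active means melting temperature shift of at least 10% of the positive control shift, at one fixed dose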
Mdm2 MdmX conf – human Mdm2/MdmX binding inhibition, confirmed; inhibition, % at 8 µM; shares compounds with Mdm2-MdmX inh; 10,000 compounds, 55% hits; luminescent assay; in the data active means inhibition above about 40%
FLuc counter – inhibits full-length luciferase, flagging false Mdm2/MdmX hits; 6,200 compounds, 77% hits; AID 504607; SaOS-2 full-length luciferase counterscreen, luminescence; inhibition, % at 8 µM; shares compounds with Mdm2-MdmX inh;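 active means mean inhibition at 8 µM reaching about 37%, which flags the compound as non-specific, limit read from the data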;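 further: p53-null SaOS-2 cells with luciferase driven by a doxycycline-inducible promoter; compound on cells about two nights before reading with doxycycline added after day one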
Large screens that a line does not name were inactive (follow-up assays come after a bar, where shown). Most compounds without a hit are left out; they make up all but 6.6% or so of the library.

N=c1n(CCN2CCCCC2)c2ccccc2n1CC(O)c1cccc(Br)c1 (centres undefined)	Mdm2-MdmX inh 97.8 | Mdm2 MdmX conf 78.5 | FLuc counter inactive
CC(C)c1ccc(NC2CCCN(C(=O)c3cccc4nccnc34)C2)cc1 (centres undefined)	none
Cc1ccc(-n2c(=O)c3sccc3n(Cc3cc(=O)n4ccccc4n3)c2=O)cc1F	none (no result: MPTP block, Gli-Sufu block, NR3A LBD binder)
COc1cccc(N2CC(C(=O)Nc3nnc(SCC(=O)Nc4ccc(NC(C)=O)cc4)s3)CC2=O)c1 (centres undefined)	none
CCOC(=O)N1CCN(C(=O)c2cc(S(=O)(=O)N3CCc4ccccc43)ccc2OC)CC1	none
CCOC(=O)c1c(Nc2ccc(Cl)cc2)sc(/C=C2\C=Nc3ccccc32)c1O	Mdm2-MdmX inh 64 (no result: CSC inhib) | Mdm2 MdmX conf inactive
CC(=O)c1c(C)[nH]c(C(=O)OCC(=O)c2c(N)n(C)c(=O)n(C)c2=O)c1C	Mdm2-MdmX inh 56 (no result: MPTP block, Gli-Sufu block, NR3A LBD binder) | Mdm2 MdmX conf inactive
Cc1onc(-c2ccccc2)c1C(=O)Nc1sc2c(c1C#N)CCC(C)C2 (centres undefined)	Mdm2-MdmX inh 59.3, CSC inhib 139.1 | Mdm2 MdmX conf 54.6 | FLuc counter 55.9
Cc1cc(N2CCOCC2)c2c(N)c(Br)cc(C)c2n1	Mdm2-MdmX inh 74 | Mdm2 MdmX conf 71 | FLuc counter inactive
CCc1nnc(NC(=O)CCS(=O)(=O)c2ccccc2)s1	Mdm2-MdmX inh 51 | Mdm2 MdmX conf inactive
COc1cccc(NC(=O)C2CCN(S(=O)(=O)c3ccc(N4CCCC4=O)cc3)CC2)c1	none (no result: Mdm2-MdmX inh, Beta cell apopt, Gli-Sufu block, CSC inhib, NR3A LBD binder)
CCOc1cccc(C(=O)NC(=S)Nc2ccccc2)c1	none
COc1ccc(C(=O)c2ccc3oc(-c4ccc(OC)cc4)c(-c4ccc(O)cc4)c3c2)cc1	Mdm2-MdmX inh 66, CSC inhib 104, NR3A LBD binder 11 | Mdm2 MdmX conf inactive
COc1cccc(NC(=O)CN(C)CC(=O)Nc2ccc(C)c([N+](=O)[O-])c2)c1	Mdm2-MdmX inh 61.2 | Mdm2 MdmX conf 46.4 | FLuc counter 41.7
COc1ccc(-c2cccc([C@H]3[C@@H]4C=CC[C@@H](C)[C@@H]4C(=O)N3Cc3ccccc3)c2)cc1	none (no result: Beta cell apopt, CSC inhib)
CCCCN1C(=O)C(CC(=O)NCCN2CCOCC2)CC(C(=O)N(C)C)=C1C (centres undefined)	none (no result: Mdm2-MdmX inh, Beta cell apopt, Gli-Sufu block, CSC inhib, NR3A LBD binder)
CC(C)CCNC(=O)c1cn(C)c2ccc(S(=O)(=O)N3CCCC3)cc2c1=O	none
COc1ccc(-n2nc(C(=O)Nc3ccc(OC)c(OC)c3)c3c4ccccc4n(C)c3c2=O)cc1	Mdm2-MdmX inh 76 | Mdm2 MdmX conf inactive
Cc1ccc(C(=O)COc2cc(O)c3c(=O)cc(-c4ccccc4)oc3c2)cc1	Mdm2-MdmX inh 62 | Mdm2 MdmX conf inactive
CC1(C(=O)NS(=O)(=O)c2ccc3ccccc3c2)CCN1C(=O)Cc1ccc(-c2ccccc2)cc1 (centres undefined)	none (no result: Mdm2-MdmX inh, Beta cell apopt, Gli-Sufu block, CSC inhib, NR3A LBD binder)
CCN1C(=O)/C(=C\c2nc3ccccc3c(=O)n2-c2ccccc2)c2ccccc21	Mdm2-MdmX inh 51 (no result: Beta cell apopt, CSC inhib) | Mdm2 MdmX conf inactive
N#CCCn1cc(C(=O)Nc2ccccc2Br)c(-c2cc3ccccc3o2)n1	none
COc1cc(OC)cc(-c2c(-c3cccs3)c3cc(-c4ccc(C(N)=O)cc4)ccc3n2C)c1	Mdm2-MdmX inh 86 (no result: CSC inhib) | Mdm2 MdmX conf inactive
O=C(C1CCCN1S(=O)(=O)c1ccc(Cl)cc1)N1CCOCC1 (centres undefined)	none
Cc1ccc(CS(=O)(=O)c2ccccc2-c2nnc(-c3ccc(Cl)cc3)o2)cc1	Mdm2-MdmX inh 55 | Mdm2 MdmX conf inactive
Cc1cc(/C=N/NC(N)=S)c(O)c(/C=N/NC(N)=S)c1	none
CC(=NNc1nc2ccccc2s1)c1ncccn1	none (no result: Mdm2-MdmX inh, Beta cell apopt, CSC inhib)
CCCCNc1c(-c2ccc(SC(C)CC)c(OC)c2)nc2ccc(Cl)cn12 (centres undefined)	none
CN1CCC(=O)N([C@H](CN=[N+]=[N-])Cc2ccccc2)CC1	none
O=C(NC1CCCCC1)c1n[nH]c2c1CCCCC2	Mdm2-MdmX inh 71 (no result: CSC inhib) | Mdm2 MdmX conf 69 | FLuc counter 65
CC(OC(=O)c1cc(=O)[nH]c2ccccc12)C(=O)NC1CCCC1 (centres undefined)	none (no result: CSC inhib)
CC(C)CN=C(NS(=O)(=O)c1ccccc1)C(Cl)(Cl)Cl	Mdm2-MdmX inh 87.6, CSC inhib 146.7 | Mdm2 MdmX conf 81.2 | FLuc counter inactive
CCN(CC)c1ccc(C(=O)OCC(=O)Nc2cccc(S(=O)(=O)NC3=NCCCCC3)c2)cc1	none
CCCCNc1c2c3c(cccc3n(C)c1=O)C(=O)c1ccccc1-2	Mdm2-MdmX inh 51 | Mdm2 MdmX conf inactive
CN(C(=O)COC(=O)/C=C/c1ccc2ccccc2n1)C1CCS(=O)(=O)C1 (centres undefined)	none
CC(C)CNc1cc(N2CCCC2)ccc1[N+](=O)[O-]	none
O=C(N/N=C(\CC(=O)c1cccs1)C(F)(F)F)c1ccncc1	Mdm2-MdmX inh 65.8 | Mdm2 MdmX conf inactive
CCOC(=O)C1=C(c2ccccc2)c2ccccc2OC1C(=O)OCC (centres undefined)	none (no result: Beta cell apopt, CSC inhib)
Cc1ccc(/C(N)=N/OC(=O)c2ccc(Cl)cc2Cl)cc1	none
COc1cccc(N=Nc2ccc3cccnc3c2O)c1	Mdm2-MdmX inh 91, Beta cell apopt 90, CSC inhib 90 | Mdm2 MdmX conf 90 | FLuc counter inactive
CO/N=C/C(=N\Nc1ccc(C)cc1)C(=O)c1ccc(OC)cc1	Mdm2-MdmX inh 54.7 | Mdm2 MdmX conf 58.4 | FLuc counter 64.8
COC(=O)COc1ccc(NC(=O)Cn2nc(-c3ccccc3)c3ccccc3c2=O)cc1	Mdm2-MdmX inh 81.5 | Mdm2 MdmX conf 48.9 | FLuc counter 89.3
C/C(=N\NC(=O)c1nnn(-c2nonc2N)c1CSc1ccc(C)cc1)c1ccco1	Mdm2-MdmX inh 62 | Mdm2 MdmX conf inactive
COC(=O)c1c(C)[nH]c(-c2csc(N)n2)c1C	Mdm2-MdmX inh 65.4 | Mdm2 MdmX conf 61.0 | FLuc counter 85.2
CC(C)(C)c1cc(C(=O)NNC(=O)Nc2ccccc2)n(Cc2ccccc2)n1	none
CC1(C)C(C=C(Cl)Cl)C1C(=O)N1CCN(Cc2ccccc2)CC1 (centres undefined)	none
COc1ccc(/C=N/OC/C(O)=C(\C#N)c2nc3ccccc3[nH]2)cc1OC	Mdm2-MdmX inh 73 | Mdm2 MdmX conf inactive
Cc1cccc(N2C(=O)CN(Cc3ccccc3)C2=S)c1	none
CC(Oc1ccc(Cl)cc1)c1ccnc(N)n1 (centres undefined)	none (no result: Beta cell apopt)
CC[C@@H]1CC=C[C@H]2[C@H]1C(=O)N(Cc1ccccc1)[C@H]2c1cc(C)ccc1F	Mdm2-MdmX inh 54 (no result: MPTP block, Beta cell apopt, Gli-Sufu block, CSC inhib, NR3A LBD binder) | Mdm2 MdmX conf 42 | FLuc counter 49
CS(=O)(=O)c1ccc(C(=O)OCC(=O)NCc2cccs2)cc1[N+](=O)[O-]	Mdm2-MdmX inh 73 (no result: CSC inhib) | Mdm2 MdmX conf 53 | FLuc counter inactive
